Rows were chosen to be rich in hits. Some 2.5% of all compounds tested hit in one or more screens of this group.
Mito fusion act: qHTS Assay for Small Molecule Inhibitors of Mitochondrial Division or Activators of Mitochondrial Fusion. AID 485298, 2010. actives 0.23% (n = 320,000). Potency, µM (top dose mostly 46.1 µM), without a hit: at the highest dose growth rescue (activation), most hits filed as activators. S. cerevisiae fusion-defective mutant growth rescue, CellTiterGlo 48 h; also: potency is read from the fitted curve at half-maximal effect; % of control where 0% means no effect; nearly all actives have a fitted effect of over 45% in size
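Luminescent cell viability in 1536-well qHTS format served as the measure of rescued growth in ts fusion-mutant S. cerevisiae cultured on non-fermentable YPEG for 48 hours at 37C.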
CCT chaperon mod: High-Throughput Screening for Modulators of Cytosolic Chaperonin Activity. AID 651819, 2012. purified chaperonin ATPase assay, HTRF ADP detection, 30 min. activity change, % (concentration not given with the values), hits read low. actives 0.3% (n = 360,000); in the data active = activity change below about -30%; also: % is scaled to controls: 0 for no effect and ±100 for the full control effect
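First, chaperonin was dispensed at 40 nM or 20 nM final depending on batch activity. Next, compounds were pinned at 76 uM and ATP added at 10 uM. After 30 min at 37 °C, ADP detection reagents ran 30 min at ambient temperature.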
Apoferritin bind: qHTS Assay for Identification of Novel General Anesthetics | apoferritin/1-aminoanthracene competitive binding, fluorescence | Potency, µM (doses to about 77.5 µM), inactives show at the highest dose activity change, negative = displacement, usual class: inhibitors | actives 0.074% (n = 350,000); also: potency is read from the fitted curve at half-maximal effect; % is scaled to controls: 0 for no effect and ±100 for the full control effect; nearly all actives have a fitted effect of over 20% in size
Target sequence (P02791 2-175 limits assumed): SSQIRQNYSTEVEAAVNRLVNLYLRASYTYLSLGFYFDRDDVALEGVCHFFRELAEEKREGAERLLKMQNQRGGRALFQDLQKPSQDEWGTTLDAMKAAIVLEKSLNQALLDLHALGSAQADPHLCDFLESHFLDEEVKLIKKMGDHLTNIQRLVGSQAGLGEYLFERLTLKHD
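Apoferritin-based anesthetic binding model; compound displacement of fluorescent 1-AMA measured as endpoint fluorescence after 10 minutes at room temperature, scaled to free-ligand and complex controls.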
Akt phos inh: HTS Assay for Inhibitors of Akt Phophorylation: Primary Screen; Neuro2A IGF-stimulated pAkt S473 HTRF, 20 min; active compounds read low; activity change, % for hits at 50 µM; actives 0.32% (n = 360,000); AID 651550, 2012; in the data active = activity change below about -80%; inconclusive = mostly about -51% to -80%; also: % is scaled to controls: 0 for no effect and ±100 for the full control effect
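Neuro2A cells (4,500/well, DMEM with 0.5% FBS) were treated with compound at a single 50 µM final concentration, stimulated with 6 nM IGF for 20 min at 37 °C, and lysed. Phospho-Akt Ser473 was read by HTRF as 665/615 ratio ×10^4.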
aSyn rescue: qHTS of alpha-syn Inhibitors. Yeast expressing alpha-synuclein, growth rescue, BacTiter-Glo, 24 h. Potency, µM (top dose mostly 46.1 µM), for inactives: at the top dose growth rescue (activation), actives largely listed as activators. actives 0.14% (n = 370,000); also: potency is read from the fitted curve at half-maximal effect; % of control where 0% means no effect; nearly all actives have a fitted effect of over 65% in size
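Readout is rescue of growth in alpha-synuclein-expressing yeast, so inhibitors of toxicity appear as activators. Growth after 24 hr at 30 deg C in galactose medium is quantified by luminescence.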
TDP43 rescue: qHTS of TDP-43 Inhibitors; TDP-43 expressing yeast growth rescue, BacTiter-Glo, 24 h; Potency, µM (highest dose often 46.1 µM), without a hit: at the top dose growth rescue (activation), usual class: activators; actives 1.8% (n = 410,000); AID 652104, 2013; also: potency is read from the fitted curve at half-maximal effect; % of control where 0% means no effect; nearly all actives have a fitted effect of over 50% in size
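Cell-based yeast growth screen: TDP-43 expression induced in galactose, inoculum OD600=0.02 after raffinose pregrowth to mid-log. Read-out BacTiter-Glo luminescence at 24 hr, 30 deg C; inhibition of toxicity seen as signal increase.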
Active calls of the source: *; i = inactive; ? = inconclusive; · = no result shown. Unless noted, calls follow the shape of the dose curve; as a rule, active = well fitted curve in the direction sought with a large enough effect; inconclusive = small, poorly fitted or top-dose-only effect, or another doubt; inactive = no such curve, though single readings can be large; an effect the other way counts as inactive or inconclusive.

SMILES	Mito fusion act	CCT chaperon mod	Apoferritin bind	Akt phos inh	aSyn rescue	TDP43 rescue
CC(C)(C)c1ccc(N2C[C@@H](COc3ccc(C(=O)O)cc3)CC2=O)cc1	·	·	-7.6%	·	·	·
CCCCc1nn2c(C)c(-c3ccc(OCC)cc3)nc2s1	·	·	54.5%	·	·	22.4µM*
COc1ccc(N/N=C(/Oc2ccc([N+](=O)[O-])cc2)C(C)=O)cc1	-0.8%	0.1	-20.0%	-113.5%*	6.5%	?
CC(C)=NNc1nc(-c2ccc([N+](=O)[O-])cc2)cs1	-5.2%	-6.0	?	i	5.7%	12.6µM*
O=C(Cc1ccc(-c2ccccc2)cc1)NCCS(=O)(=O)N1CCN(c2ccccc2F)CC1	·	·	8.9%	·	·	?
COc1cccc(NC(=S)NC(=O)c2cncc(Br)c2)c1	·	-2.4	·	i	-7.1%	12.6µM*
S=C(NCCSCc1ccc(Cl)cc1Cl)Nc1ccccc1	-16.4%	0.8	-2.5%	i	5.7%	15.8µM*
CC1CC(C)CN(c2nc(N(C)c3ccccc3)nc(N)c2[N+](=O)[O-])C1 (centres undefined)	-3.8%	-2.4	-19.5%	i	16.0%	17.8µM*
Cc1oc(-c2ccc(C(=O)Nc3cc(F)ccc3F)cc2)nc1COc1ccccc1	·	·	0.9%	·	·	7.8%
CC(C)C(c1nnnn1C1CCCCC1)N1CCCc2ccccc21 (centres undefined)	1.2%	-1.9	-6.0%	i	0.7%	2.3%
Cc1cc(N2CCCCCC2)nc(-c2ccccc2O)n1	12.7%	-3.3	-5.0%	-90.9%*	-16.1%	-6.5%
CCN(CC)c1nc(C(N)=O)cc(-c2ccccc2)n1	-5.1%	-4.1	1.7%	i	20µM*	9.8%
COc1cc(C)ccc1OCCSc1nc2ccc(NC(=O)c3cccs3)cc2s1	·	·	26.8%	·	·	18.1%
CC1=C(C(=O)Nc2cc(Cl)ccc2C)C2(CCCCC2)OC1=O	·	·	-4.7%	·	·	35.5µM*
O=C(CCCl)Nc1cccc2cccnc12	·	·	·	·	2.0%	·
OC(CN1CCN(c2cccc(Cl)c2)CC1)C(c1ccccc1)c1ccccc1 (centres undefined)	17.1%	-44.0*	·	i	1.0%	3.9%
COc1cc(/C=C2\C=Cc3ccccc32)ccc1N(C)C	·	·	·	·	-9.5%	·
Cc1ccc(S(=O)(=O)N(CC(=O)N2CCN(c3ccc(F)cc3)CC2)C2CCCCC2)cc1	-11.0%	0.2	2.7%	i	8.7%	20µM*
CC(=O)Nc1ccc(Nc2ncnc3c2c(-c2ccccc2)cn3-c2ccccc2)cc1	·	·	0.3%	·	·	?
CC(C)(C)c1ccc(S(=O)(=O)N2CCC(Oc3ccc(-n4cnnn4)cc3)CC2)cc1	·	·	-5.0%	·	·	20.1%
COc1cc(OC)c(OC)cc1/C=C/c1ccc2ccccc2[n+]1C	·	·	·	·	-20.3%	·
COc1ccc(-c2c(C)nn3c(-c4ccccc4)cc(C)nc23)cc1	-6.9%	1.6	-4.3%	i	0.5%	0.0%
COc1cc(O)c2c(c1)oc(=O)c1c3cc(O)c(O)cc3oc21	·	·	71.4%	·	·	·
COc1cccc(NC(=O)CN2CCN(c3ccccc3F)CC2)c1	5.6%	0.5	4.7%	-109.9%*	-3.2%	3.4%

Assay outcomes (PubChem BioAssay)
